FEN1 inh: inhibitors of human flap endonuclease 1 | P39748 | Recombinant FEN1 flap cleavage, fluorescence, 15 min | Potency, µM (doses to about 114 µM), inactives show at the top dose activity change, negative = inhibition, most hits filed as inhibitors | hit rate 0.35% among 390,000; note: nearly all actives have a fitted effect of over 65% in size
Target sequence (P39748 whole entry, looked up): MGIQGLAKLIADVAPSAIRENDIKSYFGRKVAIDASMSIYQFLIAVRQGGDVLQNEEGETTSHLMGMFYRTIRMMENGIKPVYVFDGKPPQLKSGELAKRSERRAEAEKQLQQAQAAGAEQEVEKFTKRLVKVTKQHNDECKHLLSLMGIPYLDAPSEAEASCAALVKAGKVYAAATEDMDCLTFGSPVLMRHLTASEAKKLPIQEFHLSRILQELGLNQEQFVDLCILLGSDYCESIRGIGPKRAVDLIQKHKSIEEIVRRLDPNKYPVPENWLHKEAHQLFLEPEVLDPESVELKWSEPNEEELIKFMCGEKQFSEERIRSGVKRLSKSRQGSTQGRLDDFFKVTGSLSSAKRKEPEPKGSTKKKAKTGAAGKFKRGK
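With each library titrated from low to high concentration, compounds met 10 nM FEN1 for 15 min at room temperature before 50 nM substrate was added; readings at 0 and 15 min fed four-parameter Hill curve fits.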
WRN inhibitor: inhibitors of human WRN helicase; hit rate 0.46% among 360,000; Potency, µM (top dose mostly 114 µM), inactives show at the highest dose activity change, negative = inhibition, most hits filed as inhibitors; Q14191; WRN helicase unwinding, fluorescent forked duplex, kinetic; AID 651768; note: nearly all actives have a fitted effect of over 55% in size
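Enzyme (20 nM final) and test compound sit together 15 min at room temperature before substrate addition. Substrate is a single-forked duplex oligonucleotide (100 nM) labelled with fluorophore and quencher, with 2 mM ATP; helicase unwinding raises red fluorescence, read kinetically.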
BLM helicase inh: blocks DNA unwinding by human BLM helicase; recombinant BLM DNA unwinding, fluorescence dequenching; Potency, µM (highest dose often 56.1 µM), without a hit: at the highest dose activity change, negative = inhibition, usual class: inhibitors; hit rate 0.2% among 350,000; AID 2528;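 note: plate controls were vehicle for no effect and no enzyme for full effect; nearly all actives have a fitted effect of over 35% in size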
L3MBTL1 inh: inhibitors of human L3MBTL1; Q9Y468; AlphaScreen L3MBTL1–H3K9me1 peptide binding; Potency, µM (titrated, usually from 57.1 µM), without a hit: at the top dose activity, negative = inhibition, usual class: inhibitors; hit rate 0.66% among 230,000; note: nearly all actives have a fitted effect of over 60% in size
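L3MBTL1 (50 nM) pre-complexed 30 min with biotinylated H3(1-15)K9me1 peptide (75 nM), then compounds added for 30 min at room temperature; AlphaScreen streptavidin donor/nickel chelate acceptor beads (10 ug/mL final) read after 30 min dark incubation.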
RECQ1 inh-1: RECQ1 (human) helicase inhibition; P46063; RECQ1 DNA unwinding, red fluorescence kinetic read; Potency, µM (titrated, usually from 57.3 µM), for inactives: top-dose activity, negative = inhibition, hits mostly inhibitors; hit rate 0.54% among 240,000; AID 2549;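 note: plate controls were vehicle for no effect and no enzyme for full effect; nearly all actives have a fitted effect of over 30% in size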
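RECQ1T1 50 nM; forked duplex (20 bp + 30-nt ss tails) 200 nM, ATP 2 mM final; pH 8.0, 2 mM MgCl2, 2.5 ug/ml poly(dI-dC); 15 min compound preincubation; discontinuous kinetic read over 2 h at RT.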
RECQ1 inh conf: confirmation of human RECQ1 helicase inhibitors; shares compounds with RECQ1 inh-1; RECQ1 helicase DNA unwinding, fluorescence; Potency, µM (highest dose often 229 µM), without a hit: at the highest dose activity change, negative = inhibition, hits mostly inhibitors; hit rate 28% among 610; AID 2708; note: nearly all actives have a fitted effect of over 45% in size
ADP FP counter: ADP displacement flagged in RECQ1 inhibitor counter-screen | shares compounds with RECQ1 inh-1 | ADP fluorescence polarization displacement counterscreen | hit rate 27% among 530 | Potency, µM (highest dose often 228 µM), inactives show top-dose activity change, negative = inhibition, hits mostly inhibitors | AID 2711; note: nearly all actives have a fitted effect of over 45% in size
RECQ1 inh-2: blocks human RECQ1 DNA unwinding. hit rate 15% among 1,100. Potency, µM (series often up to 119 µM), for the others: top-dose activity, negative = inhibition, hits mostly inhibitors. recombinant RECQ1 DNA unwinding, red fluorescence. AID 504841. shares compounds with RECQ1 inh-1; note: nearly all actives have a fitted effect of over 50% in size
An asterisk follows results filed as active; ! = a repeat was not active; [ ] = dose if it differs, or a comment. Rows were chosen to be rich in hits. Some 0.99% of all compounds tested hit in one or more screens of this group. Calls come from the whole dose curve; as a rule, active = well fitted curve in the direction sought with a large enough effect; inconclusive = small, poorly fitted or top-dose-only effect, or another doubt; inactive = no such curve, though single readings can be large; an effect the other way counts as inactive or inconclusive. Unless noted, % is set by controls: 0 for no effect and ±100 for the full control effect; potency is the fitted concentration of half-maximal effect.

What do the screens show for `O=C(CN1CCN(S(=O)(=O)c2ccc(F)cc2)CC1)c1ccc(O)c(O)c1`?
FEN1 inh: -3%; WRN inhibitor: -3%; BLM helicase inh: 2%; RECQ1 inh-1: 40µM*; RECQ1 inh-2: -11%

Results for CCCCCCC[n+]1ccc(/C=C/c2c[nH]c3ccccc23)cc1 ?
FEN1 inh: -11%

Results for O=C(C(Cc1ccccc1)n1cccc1)N1CCN(c2cccc(Cl)c2)CC1 (centres undefined) ?
FEN1 inh: 4%; WRN inhibitor: -4%; BLM helicase inh: -10%; RECQ1 inh-1: -15%

What do the screens show for `CCC(C(=O)N1CCN(c2cccc(Cl)c2)CC1)c1ccccc1` (centres undefined)?
FEN1 inh: -15%; WRN inhibitor: -14%; BLM helicase inh: -5%; L3MBTL1 inh: 4%; RECQ1 inh-1: 25µM*; RECQ1 inh-2: -21%

Results for O=C(O)c1ccc(COc2ccccc2/C=C2\NC(=O)N(Cc3ccccc3)C2=O)cc1 ?
FEN1 inh: inconclusive; WRN inhibitor: -14%; BLM helicase inh: -6%; L3MBTL1 inh: 4%; RECQ1 inh-1: 17%

Results for Cc1cccc(NC(=O)CSc2nnc(-c3ccco3)c(-c3ccco3)n2)c1C ?
FEN1 inh: inconclusive; WRN inhibitor: 32µM*; BLM helicase inh: 18µM*; L3MBTL1 inh: inconclusive; RECQ1 inh-1: 18µM*; RECQ1 inh-2: -13%

How did Cc1cc(C)c2c(CC(=O)NC(C)C)coc2c1 do in these assays?
FEN1 inh: 2%; WRN inhibitor: -31%; BLM helicase inh: -5%; L3MBTL1 inh: 23%; RECQ1 inh-1: -1%

What do the screens show for `O=C(O)C/C(=C\c1ccc(N2CCOCC2)c([N+](=O)[O-])c1)c1nc2ccccc2s1`?
FEN1 inh: -6%; WRN inhibitor: inconclusive; BLM helicase inh: -14%; L3MBTL1 inh: -8%; RECQ1 inh-1: -20%; RECQ1 inh conf: 112µM*; ADP FP counter: inconclusive

What do the screens show for `O=[N+]([O-])c1ccc(N=Nc2c(Cl)cc(O)cc2Cl)cc1`?
FEN1 inh: 2%; WRN inhibitor: -14%; BLM helicase inh: -14%; RECQ1 inh-1: inconclusive

What do the screens show for `O=C1C(Cl)=C(N2CCC(C(=O)O)CC2)C(=O)c2ccccc21`?
FEN1 inh: -14%; WRN inhibitor: -20%; BLM helicase inh: -30%; L3MBTL1 inh: -26%; RECQ1 inh-1: 22µM*; RECQ1 inh-2: 35µM*

Results for Cc1ccc(C)c(NS(=O)(=O)c2cc(C(=O)Nc3ccccc3-c3ccccc3)ccc2C)c1 ?
FEN1 inh: -11%; WRN inhibitor: -14%; BLM helicase inh: -9%; L3MBTL1 inh: -2%; RECQ1 inh-1: inactive

Results for COCCCNC(=O)c1ccccc1Oc1ccccc1 ?
FEN1 inh: 4%; WRN inhibitor: 2%; BLM helicase inh: 0%; L3MBTL1 inh: 0%; RECQ1 inh-1: -7%

How did Cc1ccc(S(=O)(=O)/N=C2/C=C(Sc3ncn[nH]3)C(=O)c3ccccc32)cc1 do in these assays?
FEN1 inh: 50µM*; WRN inhibitor: 32µM*; BLM helicase inh: 16µM*; L3MBTL1 inh: -23%; RECQ1 inh-1: inconclusive; RECQ1 inh-2: inconclusive

What do the screens show for `COc1ccc(NC(=O)C2CCCN2S(=O)(=O)c2ccc3c(c2)CCC(=O)N3)cc1Cl` (centres undefined)?
FEN1 inh: -9%; WRN inhibitor: 4%; BLM helicase inh: 3%; L3MBTL1 inh: 6%; RECQ1 inh-1: inactive

What do the screens show for `Nc1cc2nc3ccccc3oc-2cc1=O`?
FEN1 inh: inconclusive; WRN inhibitor: -1%[11.6 µM]; BLM helicase inh: -14%; L3MBTL1 inh: inconclusive; RECQ1 inh-1: inconclusive; RECQ1 inh-2: inconclusive

What do the screens show for `CCOC(=O)C1CCN(C(=O)Nc2ccc3nc(-c4ccco4)c(-c4ccco4)nc3c2)CC1`?
FEN1 inh: inconclusive; WRN inhibitor: 35µM*; BLM helicase inh: 4.5µM*; L3MBTL1 inh: 3.5µM*; RECQ1 inh-1: 10µM*; RECQ1 inh-2: inconclusive

What do the screens show for `Cc1cc(C(=O)N2CCC(Cc3ccccc3)CC2)no1`?
FEN1 inh: -8%; WRN inhibitor: 8%; BLM helicase inh: -4%

How did COc1ccc(-c2cc(C(=O)O)no2)cc1 do in these assays?
FEN1 inh: -3%; WRN inhibitor: -5%; BLM helicase inh: 7%; L3MBTL1 inh: -9%; RECQ1 inh-1: inconclusive; RECQ1 inh-2: 4%

Results for O=C(N/N=C/C=C/c1ccccc1)c1ccccn1 ?
FEN1 inh: 13%; WRN inhibitor: -10%; BLM helicase inh: -7%; L3MBTL1 inh: inconclusive; RECQ1 inh-1: 5%

How did CC(C)c1onc(-c2c(Cl)cccc2Cl)c1COc1ccc(/C=C/c2cccc(C(=O)O)c2)c(Cl)c1 do in these assays?
BLM helicase inh: 32µM*; RECQ1 inh-1: 32µM*; RECQ1 inh-2: 35µM*

How did COc1ccc(-c2cc(=O)c3cc(O)ccc3o2)cc1 do in these assays?
FEN1 inh: -19%; WRN inhibitor: -5%; BLM helicase inh: 0%; L3MBTL1 inh: -8%; RECQ1 inh-1: inconclusive; RECQ1 inh-2: -18%

How did CS(=O)(=O)N1CCC2(CCCN(c3cccc(-c4ccccc4)c3)C2)CC1 do in these assays?
BLM helicase inh: -4%; RECQ1 inh-1: 28µM*; RECQ1 inh-2: inconclusive

Results for COC(=O)C(C)Sc1nc2c([nH]c3ccccc32)c(=O)n1-c1ccc(OC)cc1 (centres undefined) ?
FEN1 inh: 2%; BLM helicase inh: 0%

What do the screens show for `Cc1ccc(Nc2c(-c3ccccn3)nc3cc(C)ccn23)cc1`?
FEN1 inh: inconclusive; WRN inhibitor: 5%; BLM helicase inh: -1%; RECQ1 inh-1: 16%

How did CCn1c(CSc2nnc(-c3ccncc3)n2C)nc2cc(C(=O)O)ccc21 do in these assays?
FEN1 inh: inconclusive; WRN inhibitor: 71µM*; BLM helicase inh: -6%; RECQ1 inh-1: 14µM*; RECQ1 inh conf: 40µM*; ADP FP counter: 7.1µM*; RECQ1 inh-2: 79µM*

What do the screens show for `CCCCCCc1nc2ccccc2c(=O)n1NC(=O)c1c(O)c2cccc3c2n(c1=O)CCC3`?
BLM helicase inh: -1%; RECQ1 inh-1: -6%; RECQ1 inh conf: -12%; ADP FP counter: 13%

What do the screens show for `COc1cccc(Cn2c(=O)c(-c3cc(F)cc(F)c3)nc3cnc(N4CCN(C)CC4)nc32)c1`?
BLM helicase inh: -2%; RECQ1 inh-1: -9%

How did CC1CCN(CCCn2c(=S)[nH]c3c(sc4ccc([N+](=O)[O-])cc43)c2=O)CC1 do in these assays?
FEN1 inh: -3%; WRN inhibitor: inconclusive; BLM helicase inh: -1%; L3MBTL1 inh: 15%; RECQ1 inh-1: inconclusive; RECQ1 inh-2: inconclusive

Bioassay records: PubChem, National Center for Advancing Translational Sciences (NCATS)
